According to PubChem BioAssay:
The source made the active and inactive calls.

Key:
[1] = system: PRMT1 (protein arginine N-methyltransferase 1); experiment: small molecules binding arginine methyltransferase PRMT1 – biochemical, small-molecule microarray, 635 nm fluorescence, primary screen (AID 1088); conditions: higher = more signal;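 note: binding of Prmt1 protein to compounds spotted on small-molecule microarray slides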
[2] = growth effects on S. cerevisiae YJM789 – YJM789 clinical isolate, OD600, 24 h, basal, primary screen (AID 1089); conditions: higher = more signal, called active from +8 up or from −8 down;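 note: growth of clinical yeast isolate S. cerevisiae YJM 789 seeded 1000 cells per well; test concentration not given here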
[3] = S. pombe growth modifiers, basal conditions – strain 972, OD600, 24 h, no modulator, primary screen (AID 1090);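 note: basal condition with compound alone and no growth modifier present; test concentration not given here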; conditions: S. pombe 972 growth, higher = more signal, called active from +8 up or from −8 down
[4] = budding yeast growth modifiers under rapamycin – strain BY4716, OD600, 96 h, primary screen (AID 1091); note: test concentration not given here; conditions: S. cerevisiae BY4716 + rapamycin, higher = more signal, called active from +8 up or from −8 down
[5] = molecular target: Torsin-1A-interacting protein 2 (Homo sapiens) (UniProt Q8NFQ8); experiment: small molecules binding lysate-expressed LULL1 – cell lysate, human LULL1 lysate, 635/667 nm fluorescence, primary screen (AID 1092); conditions: small-molecule microarray, hLULL1 lysate binding, 635 nm fluorescence; higher = more signal;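 note: probe is lysate of COS7 cells overexpressing human LULL1; score merges per-feature 667 nm fluorescence with signal-to-noise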
[6] = optical density change of DRC41 E. coli – strain DRC41, OD650, 24 h, E. coli filamentation project, primary screen (AID 1093);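 note: MC1000 strain lacking acrAB efflux and sulA so SOS filamentation is blocked; test concentration not given here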; conditions: E. coli DRC41 growth, higher = more signal, called active from +8 up or from −8 down
[7] = probe aLefty2 binding to arrayed compounds – biochemical, biotinylated probe, 635/667 nm fluorescence, primary screen (AID 1094); conditions: small-molecule microarray, higher = more signal;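 note: score merges spot fluorescence near 667 nm with spot signal-to-noise ratio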
[8] = system: Noggin (protein binding on small-molecule microarray); experiment: small molecules binding Noggin protein – biochemical, 635/667 nm fluorescence, primary screen (AID 1095); conditions: 635 nm fluorescence, higher = more signal;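 note: score merges 667 nm feature fluorescence with signal to noise over triplicate slides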
[9] = molecular target: Neurogenic locus notch homolog protein 3 (Homo sapiens) (UniProt Q9UM47); experiment: small molecules binding NOTCH3 protein – biochemical, 635/667 nm fluorescence, primary screen (AID 1096); conditions: small-molecule microarray, 635 nm fluorescence, higher = more signal
[10] = probe aEGFR binding to arrayed compounds – biochemical, biotinylated probe, 635/667 nm fluorescence, primary screen (AID 1097); conditions: small-molecule microarray, higher = more signal;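 note: probe is a biotinylated anti-EGFR antibody binding compounds printed on slides; score combines fluorescence near 667 nm and signal to noise of each spot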

Chain of Torsin-1A-interacting protein 2 (Homo sapiens) (Q8NFQ8 whole entry, looked up): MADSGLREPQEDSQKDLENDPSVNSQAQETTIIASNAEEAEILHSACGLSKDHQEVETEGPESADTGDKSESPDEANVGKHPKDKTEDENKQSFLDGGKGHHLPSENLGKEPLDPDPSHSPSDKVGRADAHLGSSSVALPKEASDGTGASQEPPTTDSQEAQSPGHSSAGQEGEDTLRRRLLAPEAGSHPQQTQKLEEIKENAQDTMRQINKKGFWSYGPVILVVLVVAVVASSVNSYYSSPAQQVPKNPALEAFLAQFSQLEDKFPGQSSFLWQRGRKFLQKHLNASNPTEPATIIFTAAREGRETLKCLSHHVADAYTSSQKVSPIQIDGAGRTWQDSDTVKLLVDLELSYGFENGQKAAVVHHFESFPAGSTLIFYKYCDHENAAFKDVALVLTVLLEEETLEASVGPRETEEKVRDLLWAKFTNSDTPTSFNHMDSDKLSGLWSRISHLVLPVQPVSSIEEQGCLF
Chain of Neurogenic locus notch homolog protein 3 (Homo sapiens) (Q9UM47 whole entry, looked up): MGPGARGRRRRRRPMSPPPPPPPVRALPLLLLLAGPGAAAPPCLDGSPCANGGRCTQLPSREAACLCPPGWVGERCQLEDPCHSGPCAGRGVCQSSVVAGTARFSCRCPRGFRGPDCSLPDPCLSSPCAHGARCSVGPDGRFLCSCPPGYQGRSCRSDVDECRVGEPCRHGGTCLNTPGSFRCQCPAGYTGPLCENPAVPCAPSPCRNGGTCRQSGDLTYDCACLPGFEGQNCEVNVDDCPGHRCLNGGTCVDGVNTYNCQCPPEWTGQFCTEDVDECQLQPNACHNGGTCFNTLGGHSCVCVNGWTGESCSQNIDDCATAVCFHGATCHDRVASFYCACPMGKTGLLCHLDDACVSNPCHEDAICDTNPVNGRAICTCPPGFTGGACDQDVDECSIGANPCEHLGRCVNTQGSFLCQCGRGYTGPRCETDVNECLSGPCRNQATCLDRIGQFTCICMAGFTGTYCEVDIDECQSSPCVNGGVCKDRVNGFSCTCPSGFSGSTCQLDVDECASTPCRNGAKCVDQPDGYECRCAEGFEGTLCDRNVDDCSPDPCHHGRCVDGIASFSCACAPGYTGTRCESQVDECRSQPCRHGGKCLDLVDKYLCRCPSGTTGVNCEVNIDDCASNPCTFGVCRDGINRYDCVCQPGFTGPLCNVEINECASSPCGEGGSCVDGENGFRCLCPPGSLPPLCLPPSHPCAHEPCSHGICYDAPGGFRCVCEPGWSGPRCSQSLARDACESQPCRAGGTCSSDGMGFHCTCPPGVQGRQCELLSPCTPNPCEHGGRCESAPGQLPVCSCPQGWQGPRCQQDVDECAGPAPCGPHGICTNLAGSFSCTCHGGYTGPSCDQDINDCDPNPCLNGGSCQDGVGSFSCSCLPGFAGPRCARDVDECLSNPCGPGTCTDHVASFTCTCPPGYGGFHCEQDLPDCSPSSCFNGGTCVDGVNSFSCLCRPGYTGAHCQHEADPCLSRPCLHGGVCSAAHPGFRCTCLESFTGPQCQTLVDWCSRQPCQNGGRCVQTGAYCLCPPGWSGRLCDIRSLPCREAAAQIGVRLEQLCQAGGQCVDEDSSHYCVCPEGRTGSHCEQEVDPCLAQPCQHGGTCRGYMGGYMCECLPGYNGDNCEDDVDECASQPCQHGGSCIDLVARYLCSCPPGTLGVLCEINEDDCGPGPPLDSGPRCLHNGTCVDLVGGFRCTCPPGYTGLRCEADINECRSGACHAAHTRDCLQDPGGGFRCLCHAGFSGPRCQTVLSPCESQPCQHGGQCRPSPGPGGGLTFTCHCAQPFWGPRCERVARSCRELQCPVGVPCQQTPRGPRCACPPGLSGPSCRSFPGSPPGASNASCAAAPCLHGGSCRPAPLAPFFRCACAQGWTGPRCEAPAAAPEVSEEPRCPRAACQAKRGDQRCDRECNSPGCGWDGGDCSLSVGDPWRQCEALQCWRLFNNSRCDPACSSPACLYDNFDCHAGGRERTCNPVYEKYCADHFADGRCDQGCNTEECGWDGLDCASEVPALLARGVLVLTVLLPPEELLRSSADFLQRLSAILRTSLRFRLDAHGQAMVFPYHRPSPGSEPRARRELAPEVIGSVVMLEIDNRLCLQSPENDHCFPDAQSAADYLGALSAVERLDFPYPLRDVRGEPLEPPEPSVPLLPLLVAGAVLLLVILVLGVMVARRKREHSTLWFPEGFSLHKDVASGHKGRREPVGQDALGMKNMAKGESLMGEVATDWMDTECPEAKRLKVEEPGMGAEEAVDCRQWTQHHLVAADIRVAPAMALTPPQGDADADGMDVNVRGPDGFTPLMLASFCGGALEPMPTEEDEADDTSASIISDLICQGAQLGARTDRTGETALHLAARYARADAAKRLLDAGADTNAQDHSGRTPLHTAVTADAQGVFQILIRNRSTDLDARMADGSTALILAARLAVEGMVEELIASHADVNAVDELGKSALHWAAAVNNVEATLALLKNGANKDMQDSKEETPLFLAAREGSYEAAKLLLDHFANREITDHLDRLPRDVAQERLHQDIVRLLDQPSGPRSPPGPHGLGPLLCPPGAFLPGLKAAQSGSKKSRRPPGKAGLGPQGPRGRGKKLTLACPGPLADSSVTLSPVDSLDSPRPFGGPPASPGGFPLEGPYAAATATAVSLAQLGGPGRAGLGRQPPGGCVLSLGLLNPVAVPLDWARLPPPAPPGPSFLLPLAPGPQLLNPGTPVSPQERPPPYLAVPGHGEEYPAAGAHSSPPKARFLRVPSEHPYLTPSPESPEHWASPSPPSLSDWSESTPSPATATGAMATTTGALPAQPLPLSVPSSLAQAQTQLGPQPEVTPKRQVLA

For `CC(C)=C1C(=O)C(c2ccccc2)=C2CN3C(=O)N(CCc4ccccc4)C(=O)[C@]3(Cc3ccc(C(F)(F)F)cc3)[C@H]21`, the composite z-score [1] was -0.555, the z-score [2] was -0.117 (inactive) and the z-score [3] was 1.38 (inactive). The z-score [4] was 0.812 (inactive), the composite z-score [5] was 2.45 and the z-score [6] was -1.48 (inactive). The composite z-score [7] was 0.01, the composite z-score [8] was -1.08 and the composite z-score [9] was 0.245. The composite z-score [10] was -0.139.
In the case of `CCCC=C(CCC)[C@@H](NC(=O)c1cccs1)c1ccc(C(=O)OC)cc1`, the composite z-score [1] is reported as -1.88, the z-score [2] is reported as -0.0214 (inactive) and the z-score [3] is reported as 0.598 (inactive). The z-score [4] was -0.0964 (inactive), the composite z-score [5] was 0.905 and the z-score [6] was -0.0658 (inactive). The composite z-score [7] was 1.18, the composite z-score [8] was 0.542 and the composite z-score [9] was 0.587. For the same molecule, the composite z-score [10] was 0.925.
For `COc1ccc(CCNC(=O)[C@@]2(c3ccc([N+](=O)[O-])cc3)CC(=O)N(C3CCCCC3)[C@@H]2c2ccc(CO)cc2)cc1`, the composite z-score [1] was 1.29, the z-score [2] was 0.812 (inactive) and the z-score [3] was -0.501 (inactive). The z-score [4] was 0.361 (inactive), the composite z-score [5] was 2.75 and the z-score [6] was 1.3 (inactive). For the same molecule, the composite z-score [7] was 0.157, the composite z-score [8] was -0.23 and the composite z-score [9] was 0.627. For the same molecule, the composite z-score [10] was -0.0452.
In the case of `C=C(COC)C(=O)CC[C@@H](OC(C)=O)c1cccc(OCCO)c1`, the composite z-score [1] is reported as -0.352, the z-score [2] is reported as 1.01 (inactive) and the z-score [3] is reported as -0.953 (inactive). For the same molecule, the z-score [4] was 0.962 (inactive), the composite z-score [5] was -0.329 and the z-score [6] was 0.302 (inactive). For the same molecule, the composite z-score [7] was -0.116, the composite z-score [8] was -0.0606 and the composite z-score [9] was -0.132. The composite z-score [10] was -0.211.
For `CCN(CC)c1ccc(N2CC=CC34O[C@@H]5/C=C\CCCOC(=O)C5[C@H]3C(=O)N(C(C)CO)[C@@H]4C2=O)cc1` (stereo not given in full), the composite z-score [1] was 0.428, the z-score [2] was -0.991 (inactive) and the z-score [3] was -1.47 (inactive). The z-score [4] was -0.497 (inactive), the composite z-score [5] was 0.347 and the z-score [6] was 1.42 (inactive). The composite z-score [7] was -0.243, the composite z-score [8] was -0.045 and the composite z-score [9] was 0.204. For the same molecule, the composite z-score [10] was -0.189.
In the case of `O=C1C2C=CC(C(O)c3cccc(O)c3)N(Nc3ccc([N+](=O)[O-])cc3)C2C(=O)N1c1ccccc1` (stereo not given), the composite z-score [1] is reported as 0.622, the z-score [2] is reported as 0.706 (inactive) and the z-score [3] is reported as 0.667 (inactive). The z-score [4] was 1.3 (inactive), the composite z-score [5] was 1.87 and the z-score [6] was 0.404 (inactive). It also gave a composite z-score [7] of -0.021, a composite z-score [8] of 0.196 and a composite z-score [9] of 0.715. The composite z-score [10] was -0.0041.
With `CC(C)(C)OC(=O)COc1cccc(C(=O)CCN2CCOCC2)c1` the composite z-score [1] was 1.34, the z-score [2] was -0.728 (inactive) and the z-score [3] was -19.8 (active). For the same molecule, the z-score [4] was -2.13 (inactive), the composite z-score [5] was 0.557 and the z-score [6] was 0.328 (inactive). The composite z-score [7] was -0.126, the composite z-score [8] was -0.0786 and the composite z-score [9] was -0.529. For the same molecule, the composite z-score [10] was -0.0815.
In the case of `C=CCOC(=O)[C@@]1(Cc2ccccc2)C[C@H]2CO[C@H](c3ccc(OC)cc3)N2C1=O`, the composite z-score [1] is reported as 0.262, the z-score [2] is reported as -2.65 (inactive) and the z-score [3] is reported as -3.58 (inactive). For the same molecule, the z-score [4] was 0.0326 (inactive), the composite z-score [5] was 0.317 and the z-score [6] was 0.1 (inactive). It also gave a composite z-score [7] of -0.126, a composite z-score [8] of 0.224 and a composite z-score [9] of 0.408. For the same molecule, the composite z-score [10] was -0.15.
For `O=C1C2C=CC(C(O)c3ccco3)N(Nc3ccccc3F)C2C(=O)N1c1ccccc1` (stereo not given), the composite z-score [1] was -0.281, the z-score [2] was 0.252 (inactive) and the z-score [3] was 0.512 (inactive). The z-score [4] was -0.119 (inactive), the composite z-score [5] was 2.46 and the z-score [6] was -1.47 (inactive). For the same molecule, the composite z-score [7] was 0.0686, the composite z-score [8] was -0.221 and the composite z-score [9] was 0.569. For the same molecule, the composite z-score [10] was -0.0435.
In the case of `C=CCNC(=O)[C@@H]1[C@H]2C(=O)O[C@H](c3ccccc3)[C@H](c3ccccc3)N2[C@H](c2ccc(OCCO)cc2)[C@@]12C(=O)N(C(=O)OCCOC)c1ccc(C#Cc3ccc(OC)cc3)cc12`, the composite z-score [1] is reported as 1.49, the z-score [2] is reported as 1.59 (inactive) and the z-score [3] is reported as 1.77 (inactive). The z-score [4] was 6.26 (inactive), the composite z-score [5] was 3.13 and the z-score [6] was 0.361 (inactive). It also gave a composite z-score [7] of 0.0645, a composite z-score [8] of 1.23 and a composite z-score [9] of 1.05. The composite z-score [10] was -0.0974.
In the case of `COCCOC(=O)N1C(=O)[C@@]2(c3cc(C#CC4=CCCCC4)ccc31)[C@H](c1ccccc1OCCO)N1[C@H](c3ccccc3)[C@H](c3ccccc3)OC(=O)[C@H]1[C@@H]2C(=O)NC[C@H](O)c1ccccc1`, the composite z-score [1] is reported as 1.54, the z-score [2] is reported as 1.01 (inactive) and the z-score [3] is reported as 0.785 (inactive). For the same molecule, the z-score [4] was 3.28 (inactive), the composite z-score [5] was 2.54 and the z-score [6] was -0.314 (inactive). The composite z-score [7] was -0.0671, the composite z-score [8] was 1.45 and the composite z-score [9] was 1.07. For the same molecule, the composite z-score [10] was -0.0476.
For `C=CCC(OC(C)=O)[C@@H]1[C@@H](N(Cc2ccc(-c3cccc(C(F)(F)F)c3)o2)C(=O)Cc2ccc(OC)cc2)c2cc(OCCCO)ccc2N1C(=O)c1ccc(-c2ccccc2)cc1` (stereo not given in full), the composite z-score [1] was 0.62, the z-score [2] was 0.282 (inactive) and the z-score [3] was 0.297 (inactive). For the same molecule, the z-score [4] was 0.322 (inactive), the composite z-score [5] was 0.442 and the z-score [6] was -0.936 (inactive). For the same molecule, the composite z-score [7] was -0.0436, the composite z-score [8] was -0.478 and the composite z-score [9] was -0.449. It also gave a composite z-score [10] of -0.146.
For `COc1cc2c(cc1O)C(C1CC1)N(C)CC2` (stereo not given), the composite z-score [1] was 0.153, the z-score [2] was 0.814 (inactive) and the z-score [3] was 0.74 (inactive). For the same molecule, the z-score [4] was -0.531 (inactive), the composite z-score [5] was 0.0629 and the z-score [6] was -0.965 (inactive). The composite z-score [7] was 0.0112, the composite z-score [8] was 0.0427 and the composite z-score [9] was -0.944. The composite z-score [10] was -0.171.
In the case of `C=CCN1C(=O)[C@]2(CCS(=O)(=O)c3ccccc3)N=C(c3ccc(OCCCO)cc3)O[C@@H]2c2ccccc21`, the composite z-score [1] is reported as 1.54, the z-score [2] is reported as -0.523 (inactive) and the z-score [3] is reported as -1.16 (inactive). For the same molecule, the z-score [4] was 2.46 (inactive), the composite z-score [5] was 3.65 and the z-score [6] was 0.624 (inactive). The composite z-score [7] was 0.0416, the composite z-score [8] was 1.49 and the composite z-score [9] was 1.1. The composite z-score [10] was 0.0574.
With `C=CCNC(=O)[C@@H]1[C@H]2C(=O)O[C@H](c3ccccc3)[C@H](c3ccccc3)N2[C@H](c2ccc(O)cc2)[C@@]12C(=O)N(C(=O)OCCOC)c1ccc(C#CC3=CCCCC3)cc12` the composite z-score [1] was 1.49, the z-score [2] was 0.675 (inactive) and the z-score [3] was 0.428 (inactive). For the same molecule, the z-score [4] was 0.969 (inactive), the composite z-score [5] was 2.25 and the z-score [6] was -0.633 (inactive). It also gave a composite z-score [7] of -0.156, a composite z-score [8] of 1.14 and a composite z-score [9] of 1.09. It also gave a composite z-score [10] of -0.0697.
In the case of `CN1C(=O)C2C=CC(C(O)c3cccn3C)N(Nc3ccc([N+](=O)[O-])cc3[N+](=O)[O-])C2C1=O` (stereo not given), the composite z-score [1] is reported as 0.0715, the z-score [2] is reported as 0.82 (inactive) and the z-score [3] is reported as 1.33 (inactive). For the same molecule, the z-score [4] was 0.731 (inactive), the composite z-score [5] was 0.711 and the z-score [6] was -0.345 (inactive). It also gave a composite z-score [7] of 0.269, a composite z-score [8] of 0.5 and a composite z-score [9] of -0.266. For the same molecule, the composite z-score [10] was 0.0365.
With `CN(C)C(=O)[C@]1(CCC(=O)OC(C)(C)C)N=C(c2ccc(OCCCO)cc2)O[C@@H]1c1ccccc1CN=[N+]=[N-]` the composite z-score [1] was 1.18, the z-score [2] was -0.299 (inactive) and the z-score [3] was -1.65 (inactive). The z-score [4] was -0.619 (inactive), the composite z-score [5] was 3.81 and the z-score [6] was 0.682 (inactive). For the same molecule, the composite z-score [7] was 0.0987, the composite z-score [8] was 0.717 and the composite z-score [9] was -0.162. The composite z-score [10] was -0.149.
In the case of `[N-]=[N+]=Nc1ccccc1C[C@@]1(C(=O)N2CCOCC2)N=C(c2ccc(OCCCO)cc2)O[C@@H]1c1ccccc1`, the composite z-score [1] is reported as 1.54, the z-score [2] is reported as -1.41 (inactive) and the z-score [3] is reported as -2.77 (inactive). For the same molecule, the z-score [4] was 0.0666 (inactive), the composite z-score [5] was 3.38 and the z-score [6] was 0.568 (inactive). It also gave a composite z-score [7] of 0.0946, a composite z-score [8] of 0.955 and a composite z-score [9] of 1.11. The composite z-score [10] was 0.778.
